Experimental data published in ChEMBL document CHEMBL3988442, “University of Dundee, Small-Polar-MMV Screening Library” (2021).
The campaign covered roughly 48,000 compounds. About 13,000 (27%) showed an effect of 50% or more. The list shows a part of the results.

Tested on: Wolbachia pipientis
Experiment: Anti-Wolbachia Cell-Based Screen
Format: functional
Design: scale not given: in the data most compounds retested in dose-response had high values
Conditions: 5 µM

SMILES | Percent Effect [%]
CCc1cc(NC(=O)N2CCC(Oc3cccnc3)C2)n(C)n1 (stereo not given) | -19.7
Cc1noc(C)c1C(=O)NCC(C)N1CCc2ccccc21 (stereo not given) | 136.7
CC1CCN(c2cc(-n3cnc(C(=O)N4CCSCC4)c3)ncn2)CC1 | 13.65
Cc1cc(=O)n(CCNS(=O)(=O)c2cccc(C(F)(F)F)c2)cn1 | 121.6
CCn1cc(CN2CCCN(C(=O)c3ccn(C)c(=O)c3)CC2)cn1 | -5.674
CN(Cc1csc(-c2cccs2)n1)CC(O)CO (stereo not given) | 2.949
Cc1cnc(-c2nc(C3CCN(Cc4ccccc4C)CC3)no2)cn1 | 126.9
Cc1ccc(NC(=O)C2CSCN2C(=O)c2cnn(C)c2)c(C)c1 (stereo not given) | -7.721
O=c1[nH]c2nc(NCC3CCCO3)ncc2c(=O)n1-c1ccc(F)cc1 (stereo not given) | -3.035
CN(C)C(=O)N1CCOCC2(CCN(c3ncccn3)C2)C1.O=C(O)C(F)(F)F (stereo not given) | -1.009
O=C(NCCN1CCCC(CO)C1)c1ccc2sccc2c1 (stereo not given) | 0.9044
Cc1nc(C(C)C)sc1C(=O)N1CCC(N2CCSCC2)CC1 | 96.22
COCCNc1ccccc1CNC(=O)C1CCCOC1 (stereo not given) | -2.92
CC(NC(=O)c1cc(C(C)C)[nH]n1)C(=O)Nc1ccccc1 (stereo not given) | -6.667
NC(=O)c1csc(C(=O)N2CCCC(n3cccn3)C2)c1 (stereo not given) | 118.9
COC[C@H]1CCC[C@]12CN(C(=O)NCc1ccccc1)CCO2 | 18.34
COc1ccc2c(c1)nc1n2[C@@H](CNC(=O)c2ccccn2)COC1 | 1.575
CC(=O)N1CCC(C(=O)Nc2nc(C3CC3)cs2)CC1 | 19.21
COCC(c1cccc(C(F)(F)F)c1)N(C)C(=O)c1cc(C)n[nH]1 (stereo not given) | -9.299
Cc1ncc(CN(C)C(=O)Nc2cccc(N3CCOC3=O)c2)s1 | -2.518
Cn1cc(CN2C[C@@H]3OCCN(CC4CCCC4)[C@@H]3C2)cn1 | -2.926
CN(Cc1ccsc1)C(=O)Nc1ccc(=O)n(C)c1 | -4.532
Cc1nonc1CN1CC[C@@](O)(C2CCOCC2)[C@H](C)C1 | -5.747
CN1CCC(N(C)C[C@H]2CC[C@@H](Cc3ccc4c(cnn4C)c3)O2)CC1 | -7.23

SMILES | Percent Effect [%]
O=C(Cc1ccccc1)NCCNCc1cccc(O)c1 | 87.97
COc1ccccc1-c1c[nH]c(C2CCCN2)n1.Cl.Cl (stereo not given) | -20.8
O=S(=O)(c1ccccc1)N1CCCN(CCCn2ccnc2)CC1 | 1.416
CCC1=NN2C(=N)/C(=C\c3cccn3-c3ccc(Cl)cc3)C(=O)N=C2S1 | 96.44
Cc1ccsc1C(=O)N1CCc2ncc(Cn3cccn3)n2CC1 | -18.82
NCCc1nc(N(Cc2cncs2)C2CC2)c2ccccc2n1 | -5.048
O=C(CCCc1ccc(Cl)cc1)N1CCN(C(=O)c2ccc[nH]2)CC1 | -0.04512
CO[C@H]1CCN(C(=O)c2ccc3oc(C)cc3c2)C[C@@]12CCCO2 | 93.08
Cc1nc(CN(C)C(=O)Nc2cccc(COC(C)C)c2)no1 | -5.04
CCC(O)Cn1nc(CCSC)nc1-c1ccc2[nH]ccc2c1 (stereo not given) | 4.032
CCCNc1nc(CS(=O)(=O)c2ccccc2)cs1 | -6.524
CC(=O)N1CC2C[C@]2(NC(=O)c2ccco2)C1 (stereo not given in full) | -12.88
CCS(=O)(=O)NCCNc1c(C#N)cnc2c(C)cc(F)cc12 | -8.935
Cn1cccc1C(=O)N1CCCC1c1ccc(CN2CCOCC2)cn1 (stereo not given) | 73.28
Cc1cnc(C)c(-c2cc(O)c3c(c2)CN(c2nccs2)CCO3)n1 | -4.792
O=C(C1CCCC1)N1CCC(C(O)c2ccc(F)cc2)CC1 (stereo not given) | -1.378
Cc1ccc(CN2CC[C@@H]3OCCN(Cc4ccncc4)[C@H]3CC2)s1.O=C(O)C(F)(F)F.O=C(O)C(F)(F)F.O=C(O)C(F)(F)F | 91.24
CCOc1nnc(CN2CCC(N(C)Cc3noc(C)n3)C2)s1 (stereo not given) | 5.667
Cc1ccc2c(ccn2CC(=O)NC[C@@H]2CCCN3CCCC[C@H]23)c1 | 4.302
COc1ccc(Nc2cc(C)nc(C)n2)cc1N1CCCC1=O | -4.769
O=C1N(Cc2cccc(F)c2)CCC12CCCN(c1ncc(F)cn1)C2 (stereo not given) | 102
Cc1cc(C(=O)N2CCS(=O)(=O)CC2)c(C)o1 | 128.6
CN(C)C(=O)Cn1cc(C(=O)N2CCCc3cccc(F)c32)nn1 | 105.3
CC(=O)Nn1ccc2c(nnc3c(-c4ccc(F)cc4)cnn32)c1=O | 91.05

SMILES | Percent Effect [%]
O=S(=O)(CCCc1ccccc1)Cc1nnnn1C1CC1 | -8.499
CCSCCC(C)NC(=O)Nc1cccn(C)c1=O (stereo not given) | -9.489
COc1ccccc1C1(CNc2ncc(S(N)(=O)=O)s2)CC1 | -5.545
O=C(NCCCO)C1CC(=O)N(c2n[nH]c3cccc(F)c23)C1 (stereo not given) | 13.85
Cc1ccc(N2CCN(C(=O)C3CN(C)C(=O)N3)CC2=O)cc1 (stereo not given) | 99.53
Cc1ccc(CNC(=O)CN2CCCC(Cn3cncn3)C2)s1 (stereo not given) | 2.763
CC(C)(C)n1ncc2c(=O)[nH]c(N3CCC4(CCCCC4)C3)nc21 | -1.553
O=c1cc(N2CCCCC2)cnn1Cc1noc(C2CCCO2)n1 (stereo not given) | -0.8561
O=C(N[C@H]1CCCC[C@@H]1O)c1cccc(-c2nc3ccccc3[nH]2)c1 | 102.7
Cc1ccc(CNC(=O)N(Cc2ccccc2F)C2CC2)cn1 | -4.204
Cc1ncc2c(n1)CCCC2NC(=O)c1ccc(Cn2cccn2)cc1 (stereo not given) | 102.9
Cc1noc(OCCOc2ccc(C#N)cc2)n1 | 1.206
Cc1nnc(SCCNC(=O)c2cc(S(N)(=O)=O)ccc2F)s1 | 5.633
OC1(CNCCSCc2ccccc2)CCCNC1 (stereo not given) | 3.749
CCc1csc(C2CCCN(C(=O)c3ccncc3)C2)n1 (stereo not given) | 12.22
CC(C)N1CCc2c(c(COc3cccnc3)nn2CC2CC2)C1.O=C(O)C(F)(F)F.O=C(O)C(F)(F)F.O=C(O)C(F)(F)F | -5.827
COc1ccc(NC(=O)Cn2nc(C)c(C(C)=O)c2C)cc1 | 9.099
CCCNCC1(O)CCCN(Cc2cccc(C)c2)C1=O (stereo not given) | 20.78
Cc1ccc(C(=O)N2CCO[C@H]3[C@@H](OCc4ccccn4)CC[C@@H]32)o1.O=C(O)C(F)(F)F | -5.404
CN(Cc1cccc(O)c1)CC1CCCN(CCc2ccc(Cl)cc2)C1 (stereo not given) | 2.569
OC(CN(Cc1ccccc1)Cc1cccnc1)c1cccs1 (stereo not given) | -7.082
c1cnc(N2CCCC(c3cncc(-n4ccnc4)n3)C2)nc1 (stereo not given) | 115.9
